# Laboratory results from ChEMBL document CHEMBL4513216, “Probing the Open Global Health Chemical Diversity Library for Multistage-Active Starting Points for Next-Generation Antimalarials” (ACS Infect Dis, 2020).
# About 8,600 (12%) of roughly 69,000 compounds showed an effect of 50% or more. For the sample, strong results were picked, then their nearest neighbours and some compounds at random.
# Test system: Plasmodium berghei
# Assay: Screen against P. berghei liver stage (PbLuc), transformed with Luciferase, at 10uM
# Format: functional, HepG2
# Conditions: tested at 10 uM
row,SMILES,INHIBITION
1,Cc1ccc(OCCN(C)Cc2cscn2)cc1,-23.8%
2,COCCC(=O)N1CCC2(CCN(Cc3ccc(OC)c(F)c3)C2)C1 (stereo not drawn),-10.3%
3,NC(=O)c1cccc(-c2cnc(C3CCCNC3)cn2)c1 (stereo not drawn),34.3%
4,CC1(C)CN(CC(=O)NCc2ccccc2F)C[C@]1(C)O,-2.97%
5,O=C(c1ccc(N2CCCC2)nn1)N1CCCC(n2ccnc2)C1 (stereo not drawn),29.2%
6,CC(=O)N[C@H]1CCO[C@@H](c2cccc(NC(=O)Cc3ccccc3)c2)C1,13.205%
7,Cc1ccoc1C(=O)NC1CCN(C(=O)Nc2ccccn2)CC1,-31.8%
8,CSCCC(NC(=O)c1ccc2ccccc2n1)C(=O)NC(C)C (stereo not drawn),40.5%
9,FC(F)(F)Cn1ccnc1CNCC1CCCN1c1cccnn1 (stereo not drawn),-2.53%
10,CCn1ncc2c1CN(C(=O)c1cc(C)oc1C)CC2COC (stereo not drawn),-12.1%
11,COCCC(=O)N[C@H]1CN(c2nc(C)c3c(n2)CCCC3)C[C@@H]1C1CC1,20.4%
12,O=C(O)CNC(=O)Cc1csc(-c2ccccc2F)n1,32.8%
13,Cc1ccc(CNc2ccccc2-n2ccc(C)n2)nc1,40.5%
14,COCCN1CCCC1Cn1nc(C)cc1C (stereo not drawn),32.3%
15,Cc1ncc2c(n1)CN(CCOCC(F)(F)F)CC2,26.6%
16,CC(C)(NS(C)(=O)=O)c1nc(-c2ccc(F)cc2Cl)no1,-9.76%
17,CN(Cc1nnc2ccccn12)C(=O)CCC1CCCC1,54.7%
18,CCc1cnc(N2C[C@@H]3[C@@H](C(=O)N(C)C)CCS(=O)(=O)[C@@H]3C2)nc1,36.7%
19,Cc1noc(NC(=O)c2ccc(Br)s2)n1,85.9%
20,CC1(c2ccccc2)CCCN(Cc2cncn2C2CC2)C1 (stereo not drawn),50.7%
21,COC(=O)c1sc2cccc(F)c2c1CNC(=O)C1CCCO1 (stereo not drawn),-1.37%
22,Cc1cccnc1CNCC1(O)CCCN(CC2CCCCC2)C1=O (stereo not drawn),15.1%
23,CN(CCS(C)(=O)=O)C1CCCN(Cc2noc(C3CC3)n2)C1 (stereo not drawn),47.3%
24,CN1CCN(c2ccc(NCc3ccc(OC(F)(F)F)cc3)cn2)CC1,83.2%
25,OCCO[C@H]1C[C@@H](O)C12CCN(Cc1nc(C(F)(F)F)no1)CC2,-17.8%
26,Cc1ccc(NC(=O)c2cccc(OCc3nnnn3C)c2)nc1,-1.57%
27,O=C(NCc1cccnc1)C1=NN(c2ccccc2)C(=O)CN1,-19.2%

row,SMILES,INHIBITION
1,COc1cccc(CCC(=O)N2CCCC(c3nncn3C)C2)c1 (stereo not drawn),4.71%
2,O=S(=O)(C1CC1)N1CCC[C@]2(C[C@@H](Oc3ccccn3)CO2)C1,-49.7%
3,O=C(c1cc(Cl)c[nH]1)N(CCCO)Cc1cccnc1,39%
4,O=C(CCn1ncc2c(Cl)cccc21)NCCCn1cccn1,-2.28%
5,O=C(C1=CCCC1)N1CCC2(CC1)CC(Oc1cccnc1)CO2 (stereo not drawn),41.3%
6,Cn1cnc(S(=O)(=O)NCC(C)(O)c2ccc3c(c2)OCO3)c1 (stereo not drawn),52.5%
7,COc1ccc(CN(Cc2cncn2C)CC2CCCO2)cc1 (stereo not drawn),35.2%
8,CCn1cc(CN2CCCN(C(=O)c3ccco3)CC2)cn1,-61.4%
9,Cc1cc(C[C@@H]2CCC[C@H]2NCc2ccc(C(F)(F)F)cc2)on1,41.2%
10,CCCC(C)NC1CCN(c2ccc(-n3ccnc3C)cc2)CC1 (stereo not drawn),52.1%
11,O=C(CCc1ccsc1)NCc1ccnc(OC2CCOCC2)c1,-8.91%
12,Nc1nc(CNc2ncnc3c2CCN(Cc2ccoc2)CC3)cs1,51.8%
13,COCC(=O)NCCc1ccc(Cl)s1,28.4%
14,Cc1cccc(C)c1NC(=O)NCC1CCCN(C2CCOCC2)C1 (stereo not drawn),-15%
15,CCC(C)N(Cc1cccnc1)Cc1ccc2c(c1)OCCO2 (stereo not drawn),52.5%
16,Cc1cnn(CC2CCCN2Cc2nnc(-c3ccccc3)o2)c1 (stereo not drawn),40.9%
17,c1ccn(Cc2noc3c2CN(Cc2ccsc2)CC3)c1,49.1%
18,COc1ccc2c(C)c(C(=O)NC3CCOCC3)oc2c1,-104%
19,CC(C)CNC(=O)CC1(Cn2cnnn2)CCCCC1,67.3%
20,Cc1nn(CCC#N)c(C)c1CCC(=O)N(C)Cc1ccsc1,19.8%
21,CC(C)=CCN1CCN(C(=O)c2cc(C(C)C)on2)[C@H]2CS(=O)(=O)C[C@H]21,17.7%
22,Cn1nc(Cn2cccc2)c2c1CN(Cc1ccsc1)C2,-5.08%
23,Cc1cc(N(C)C)nc(N2CCN(C(C)c3nc(C)no3)CC2)n1 (stereo not drawn),-71.2%
24,CC(=O)NCC(=O)N1CCc2c(CN(C)C)nn(C(C)C)c2C1,34.9%
25,COc1ccc(C(=O)Nc2cccc(C(N)=O)c2)c(OC)n1,-26.1%
26,O=C(c1ccccn1)N1C[C@H]2CC[C@@H](C1)N(C(=O)CCc1cccs1)C2,21.8%
